Experimental data published in PubChem BioAssay AID686978 (National Center for Advancing Translational Sciences (NCATS), 2013).
Hit rate of the full screen: of about 420,000 compounds, about 64,000 (15%) were called active. Inconclusive results (about 27%) are left out. These entries were drawn from the full list. Values without a mark were called inactive. Calls follow the shape of the dose curve; as a rule, active = well fitted inhibition curve with a large enough effect; inconclusive = small, poorly fitted or top-dose-only effect; inactive = flat fitted curve, though single readings scatter.

Assay: qHTS for Inhibitors of human tyrosyl-DNA phosphodiesterase 1 (TDP1): qHTS in cells in absence of CPT; also: nearly all actives have a fitted effect of over 55% in size
Settings: DT40 Tdp1-/- hTDP1 cells, no CPT, ATP luminescence, 48 h; activity change, negative = growth inhibition: at 46.2 µM (top of the series)
Text: Human tyrosyl-DNA phosphodiesterase 1 (TDP1) is a novel repair gene, and we propose to use it as a new target for anticancer drug development. TDP1 is not an essential protein, but under treatment with topoisomerase I poison (camptothecin: CPT), TDP1 works as a critical factor for cell survival. To directly identify novel TDP1 inhibitors active in a cellular environment, we have knocked-out the Tdp1 gene in chicken DT40 cells (Tdp1-/-) and generated a complemented counterpart cells that contains a stable transfection of the human TDP1 gene (Tdp1-/-;hTDP1 cells). For the primary screen, Tdp1-/-;hTDP1 cells will be exposed to small molecules in the presence or absence of CPT, and their growth kinetics will be evaluated after 48 hours by measuring ATP activity. […] The hit compounds will then be evaluated in the presence or absence of CPT using Tdp1-/- cells. […] In tertiary assays, biochemical gel-based assays will be used to assess whether the hit compounds specifically target TDP1.
To this end, we have screened this cell line against the MLSMR in two primary screens. In one screen we add CPT and in the other we screen in the absence of CPT; this AID represents the screen where CPT was absent.
NIH Chemical Genomics Center [NCGC]
NIH Molecular Libraries Probe Centers Network [MLPCN]
Assay Submitter (PI): Yves Pommier, NCI
DT40-hTDP1 cells without 20 nM Camptothecin (add 20 microL of DMSO in 1 L of cell culture medium) were dispensed at 400 cells/5microL/well in tissue culture treated 1536-well white wall/solid bottom assay plates (Greiner Bio-One North America, NC, U.S.A.) using a Multidrop Combi 8 channel dispenser (Thermo Fisher, Waltham, MA, USA). 23 nL compounds and controls were transferred using the pin tool (Kalypsys, San Diego, CA, USA) to the assay plates. The assay plates were then incubated at 37 masculineC for a minimum 48 hr. Three microL of Cell Titer Glo solution was added to the plates and incubated at RT in dark for 30 min. Luminescence was read using ViewLux (Perkin Elmer) with 1 sec exposure slow speed, high gain and 2x binning.
% is scaled to controls: 0 for no effect and ±100 for the full control effect; potency is read from the fitted curve at half-maximal effect.

SMILES	Potency	activity change, negative = growth inhibition
O=C(CSc1nc2cc3c(cc2c(=O)n1CCC1=CCCCC1)OCO3)NCc1ccco1		2.72%
COc1ccc(C(=O)N2CCC(C(=O)Nc3ccc(C)cc3)CC2)cc1	10.3 µM (active)	
CCOC(=O)c1sc2nc(C)nc(SCC(N)=O)c2c1C		2.57%
Cc1ccc(OCC(=O)NCCCNC(=O)c2cccnc2)cc1C		-16.4%
COc1ccc(CCN2CC(C(=O)NCCN3CCNC3=O)CCC2=O)cc1 (stereo not drawn)	inactive	
Cc1ccc(Cn2cc(CN3CC(N4CCN(C)CC4)CS3(=O)=O)nn2)cc1 (stereo not drawn)		-22.6%
CCN(CC)S(=O)(=O)c1ccc2[nH]cc(C(=O)NCCc3ccccc3)c(=O)c2c1	14.6 µM (active)	
CCCCN(C(=O)c1ccc(OC(F)(F)F)cc1)c1c(N)n(CCC)c(=O)[nH]c1=O		10.6%
Cc1cccn2c(=O)c(/C=C(\C#N)S(=O)(=O)c3ccc(Cl)cc3)c(N3CCC(C(N)=O)CC3)nc12		-20.6%
COCCN(CCOC)S(=O)(=O)NC[C@H]1O[C@@H](n2cnc3c(N)ncnc32)[C@H](O)[C@@H]1O		-1.26%
O=C(c1ccco1)N1CCN(c2cccc(Cl)c2)CC1		-21.5%
CC(C)(C)C(=O)NCCCNc1ccc([N+](=O)[O-])cc1		-0.828%
CC1CC(c2ccccc2)n2nc(NC(=O)c3cccs3)nc2N1 (stereo not drawn)		-20.4%
NC(=O)C1(N2CCCCC2)CCN(C(=O)c2ccc(C#Cc3ccccc3)o2)CC1		-29.5%
Cc1ccc(-c2cc(C(=O)Oc3ccccc3Cl)no2)cc1C		-1.58%
Cc1cc(Br)cn2c(Cc3cccc(F)c3)c(-c3cccc(Br)c3)nc12	23.1 µM (active)	
Cc1cccc(-n2cc(CN3CCN(C(=O)c4ncn[nH]4)CC3)c(-c3cccc(F)c3)n2)c1		-1.1%
O=C(NCc1ccncc1)C(=O)NCC1OCCN1S(=O)(=O)c1ccc(Br)cc1 (stereo not drawn)		-29.5%
O=C(Cc1ccsc1)N1CCN(S(=O)(=O)c2cc(C(F)(F)F)cc(C(F)(F)F)c2)CC1		-13.1%
COC(=O)N1CCC2(CCCN(Cc3ccccc3OC)C2)CC1		-0.23%
COc1ccc(NC2CC(=O)N(C)C2=O)cc1 (stereo not drawn)		-6.54%
Cc1ccc(-n2c(-c3ccc(Cl)cc3)n[nH]c2=S)cc1		-8.56%
Cc1ccc(S(=O)(=O)N(C)c2ccc(OCC(=O)OCc3ccc(C#N)cc3)cc2)cc1		-1.54%
CCCN(CC(=O)Nc1ccc(OC)c(OC)c1)CC(=O)Nc1ccc(F)c(F)c1F		-8.97%
O=C(Cc1ccccc1)NNC(=O)C1CCN(c2ncccn2)CC1		-26.3%
COC(=O)c1sc(NC(=O)c2csc3c2CCCC3)nc1C	23.1 µM (active)	
CCn1nc(C(=O)OCC(=O)N2c3ccccc3CC2C)c2ccccc2c1=O (stereo not drawn)		-7.1%

SMILES	Potency	activity change, negative = growth inhibition
O=C(CCC(=O)c1cccs1)Nc1nc2ccccc2s1		-1.45%
CCCCOc1ccc(CON(C(C)=O)C(C)=O)cc1Cl		20.8%
O=C(Nc1ccc(Cl)cc1)C1c2cccc[n+]2CC(=O)N1Cc1ccc2c(c1)OCO2 (stereo not drawn)	1.03 µM (active)	
Cc1oc2nc(SCC(=O)NCc3cccnc3)nc(N)c2c1C		0.424%
COc1cccc(-n2c(SCC(=O)NC3CCCCC3)nc3n[nH]c(C)c3c2=N)c1	18.4 µM (active)	
CC1=C(C(=O)Nc2ccccc2)C(c2ccc(C)cc2)n2nc(SCc3ccccc3C)nc2N1 (stereo not drawn)		-22.3%
Cc1ccc(NC(=O)C2CCCN2C(=O)OCc2ccccc2)cc1C (stereo not drawn)		-15.4%
COc1ccc(C)cc1NC(=S)Nc1ccccc1SC		4.85%
CCN(CC(=O)NC1CCS(=O)(=O)C1)c1nc(-c2cccnc2)nc2ccccc12 (stereo not drawn)		-19.4%
COc1ccc(Cl)cc1NC(=O)CSc1nc(-c2cccs2)cc(C(F)(F)F)n1	20.6 µM (active)	
Cn1c(=O)c2c(ncn2CCc2ccccc2)n(C)c1=O		7.06%
CCc1ccc(-c2nn(-c3ccccc3)cc2CSC(=N)N)cc1	23.1 µM (active)	
C/C(=C/c1ccccc1)C(=O)N1CCN(c2ccccc2)CC1		10.8%
O=C1CCCN1CCCNc1ncnc2c1[nH]c1ccccc12		-24.8%
C=CCN1C(=O)C2(OCCCO2)c2cccc(Cl)c21		10.2%
O=C(NC1CCCCC1)C1c2ccccc2C(=O)N1Cc1ccco1 (stereo not drawn)		3.48%
Cc1ccc(S(=O)(=O)CC(=O)NC(C)c2ccccc2)cc1 (stereo not drawn)		2.72%
CCCCC(=O)OC1=CN(Cc2ccccc2)S(=O)(=O)c2ccccc21		-25.3%
CC(=O)C1C(c2cccc(Oc3ccccc3)c2)NC(=O)NC1(O)C(F)(F)F (stereo not drawn)		-25.6%
COC1[C@H](OC(N)=O)C(O)[C@H](Oc2ccc3c(O)c(NC(=O)c4ccc(O)c(CC=C(C)C)c4)c(=O)oc3c2C)OC1(C)C (stereo partly drawn)		-6.85%
CCc1nc(N2CCN(C(C)=O)CC2)c2c3c(sc2n1)CCCC3		-15%
Cn1c(=O)n(C)c2cc(C(=O)Nc3ccc(Br)cc3)ccc21		-23%
COC(=O)c1c(NC(=O)c2ccccc2F)sc2c1C(C(=O)OC)CC2 (stereo not drawn)	11.6 µM (active)	
Cn1c(=O)c2c(nc(NCCNC(=O)c3ccco3)n2Cc2ccccc2F)n(C)c1=O	18.4 µM (active)	
CCCSc1nc2sc3c(c2c(=O)n1-c1ccc(OC)cc1)CCN(C)C3	14.6 µM (active)	
Cc1ccccc1Nc1nc(N)nc(COC(=O)CCC(=O)c2ccc(F)cc2)n1		-24%
